For 42 sequences, binding signal results are on record in article PMC7819943, “Rice protein-binding microarrays: a tool to detect cis-acting elements near promoter regions in rice”.

In all, about 68,000 sequences were measured (“fluorescence intensity (a.u.)”: median about 9,100, highest 2% from about 16,000 on). Shown is part of a subset that was picked to be rich in the highest values.

Sequence of OsWRKY34 (Q0JBA9 entry or part of it): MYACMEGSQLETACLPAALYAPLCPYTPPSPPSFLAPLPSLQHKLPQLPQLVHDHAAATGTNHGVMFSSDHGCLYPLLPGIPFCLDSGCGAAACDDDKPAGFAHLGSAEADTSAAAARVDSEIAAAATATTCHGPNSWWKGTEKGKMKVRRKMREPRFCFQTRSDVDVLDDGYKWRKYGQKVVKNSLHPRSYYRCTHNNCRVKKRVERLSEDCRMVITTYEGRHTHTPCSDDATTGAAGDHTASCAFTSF

In the assay the target is OsWRKY34 (Oryza sativa, UniProt Q0JBA9 1-250). In words: protein-binding microarray (RPBM); PBS, 2% BSA, 51.3 ng/ul salmon testes DNA, 50 uM zinc acetate, 200 nM TF, 25 C, 1 h; high values mean tight binding. The conditions noted are these: protein: recombinant; tags: N-terminal polyhistidine and DsRed monomer fusion (pET32a); label: CyDye5-dUTP incorporated in the synthesized complementary strand; 3' TTTTT single-stranded linker to array surface; dsDNA, one strand shown. An outline of the steps:
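For the binding signal, per-feature fluorescence intensity was read in arbitrary units on an Axon 4000B scanner. Before scanning, a 2% BSA-blocked custom Agilent array made double-stranded with Cy5-dUTP was washed after 1 h at 25 °C with 200 nM protein and 50 µM zinc acetate. The proteins were Ni–NTA-purified transcription factors with N-terminal polyhistidine and DsRed fusions, expressed in E. coli BL21-CodonPlus.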
For “ATTGGATCCGGGGAGGAGGAGGTGGGGTTCGGTTTCGTGCCGGAGTCACCTAGTGCAG”, the binding signal is 11600 fluorescence intensity (a.u.).
With “CCAATATCACGTTGTCCTAGCTCTGCCAACGACTTCATCTCGGAGTCACCTAGTGCAG” the figure was 8320 fluorescence intensity (a.u.); with “TTCGGGTTCAATTTCAGGTTCAGTCGCTTGCTTGGTGCTTCGGAGTCACCTAGTGCAG”, 8960 fluorescence intensity (a.u.).
For “CTAACACATTCATCACATGATTAAAATTTTATTATTTATACGGAGTCACCTAGTGCAG”, the binding signal is 8510 fluorescence intensity (a.u.).
As for “GATAGTTGAGGGGTCGAGATTTTTGGTATTGCGGATTGGGCGGAGTCACCTAGTGCAG”, the binding signal is 10400 fluorescence intensity (a.u.).
With “GCAACGGGGAGGTGGGCGGAGGTGCGGCGCGGCGGCGGGCCGGAGTCACCTAGTGCAG” the figure was 10300 fluorescence intensity (a.u.); with “GGGAATATTAGTGGGATGGGGATGAGGAATTGAGGAAGAACGGAGTCACCTAGTGCAG”, 13400 fluorescence intensity (a.u.); with “AGCTGCCACAAGCCGAAGGCACGTTGACTTAAAAGAAGCCCGGAGTCACCTAGTGCAG”, 10700 fluorescence intensity (a.u.).
With “TTGGTTGGTTGGTTATACAAAGACGCTACGAGTCCGGGAACGGAGTCACCTAGTGCAG” the figure was 12400 fluorescence intensity (a.u.).
With “GGGGATTGGTTTGGTGTGGGTGTTTTGTGTGGGGATTGATCGGAGTCACCTAGTGCAG”, the binding signal is 28100 fluorescence intensity (a.u.).
Regarding “GGAGAAAAAGGGGAGGGAGGGAGATGATGACGTGTAGGGGCGGAGTCACCTAGTGCAG”, the binding signal is 8550 fluorescence intensity (a.u.).
“GGAGGTCGGTGGCCTCGGCGGTGGAGGTCGGGGTCGGGGACGGAGTCACCTAGTGCAG”: the binding signal was 16500 fluorescence intensity (a.u.).
For the sequence “CTTGCGGTTCATTTGGGGTTGGTTGGTTCTAGGGTACTGTCGGAGTCACCTAGTGCAG”, the binding signal was 16700 fluorescence intensity (a.u.).
For “ATTGCATCGCCCATTTCGCTCATGGATCAGTAGGTAGCCACGGAGTCACCTAGTGCAG”, the binding signal is 8190 fluorescence intensity (a.u.).
Regarding “TTGTCTCACCACTGCTTCGCATCCTCCGCCGCCGCCTCACCGGAGTCACCTAGTGCAG”, the binding signal is 11000 fluorescence intensity (a.u.).
With “TGCATTGACCAGGTCAACGGGAGAGGGAGGGGCAAAATCGCGGAGTCACCTAGTGCAG”, the binding signal was 19600 fluorescence intensity (a.u.).
Consider “CGAGGAGCGGGGTGGGGTCGGAGGCGGGGAGGGAGGACGCCGGAGTCACCTAGTGCAG”, for which the binding signal was 16100 fluorescence intensity (a.u.).
Consider “CGTTGGAAAGCTACTGTTTTGACCCGTTCACACCACTACGCGGAGTCACCTAGTGCAG”, for which the binding signal was 9680 fluorescence intensity (a.u.).
Turning to “GACCCCTCCGACCGCTACGCCAACCACAACACCGTCTTCTCGGAGTCACCTAGTGCAG”, the binding signal is 9430 fluorescence intensity (a.u.).
For the sequence “TCGATCGGTTGGTTGGTTGGTTTTGTTGGATTTTTTTCCTCGGAGTCACCTAGTGCAG”, the binding signal is 18700 fluorescence intensity (a.u.).
Consider “TCTCCCCTTTCTGCTTCTGCTGCTTCTCCCTTTCCCTCTCCGGAGTCACCTAGTGCAG”, for which the binding signal was 8200 fluorescence intensity (a.u.).
In the case of “CCCGTGTCTTCCCAACCACGTTGACCACGACTTTTTCGTTCGGAGTCACCTAGTGCAG”, the binding signal was 9480 fluorescence intensity (a.u.).
For the sequence “TAATATATGATCATACTTGTTTTATATACATTGTGTCTTGCGGAGTCACCTAGTGCAG”, the binding signal is 9830 fluorescence intensity (a.u.).
With “AGGCCATCATCACTTTAGTCTTATTTTCGTCACCATCATCCGGAGTCACCTAGTGCAG” the figure was 10300 fluorescence intensity (a.u.).
With “CCTCTCTGATTCGTCACCGCCACCGCCGCGTCGTCCCGCGCGGAGTCACCTAGTGCAG” the figure was 9730 fluorescence intensity (a.u.).
With “TTTTTTTGTGTTTTGCAATTTTATGTTTTGCACTTATTTTCGGAGTCACCTAGTGCAG”, the binding signal was 8070 fluorescence intensity (a.u.).
The result for “CTGTAGTTGCCTTTGTTGGTCTTGGTTTTGCTGTTCTGGTCGGAGTCACCTAGTGCAG” reads 9910 fluorescence intensity (a.u.); that for “TACTGTCTGTCAACACACTTCATGATTTCTCATCAAATATCGGAGTCACCTAGTGCAG”, 10400 fluorescence intensity (a.u.).
“GTGGTGGTGCGCGGCGGCGGCGGCGGGGAGGGGTGTGTGTCGGAGTCACCTAGTGCAG”: the binding signal was 24500 fluorescence intensity (a.u.).
For the sequence “GCTTGTTTCTTTGCTGAATTATTATTTTGCTCATTCCACTCGGAGTCACCTAGTGCAG”, the binding signal is 10300 fluorescence intensity (a.u.).
In the case of “TGTTTTGGCTTTGGTCCCTTGCTTTTCTTTGGAGGTTGGACGGAGTCACCTAGTGCAG”, the binding signal is 10400 fluorescence intensity (a.u.).
The result for “ACTCCTCTTCTCTTCATTTTCTTCTTCCCCTGTGCTTCTCCGGAGTCACCTAGTGCAG” reads 10900 fluorescence intensity (a.u.); that for “CAGTCTCCTCTGATGCAGTCTCGTTCTCTGTTTCTTTTTGCGGAGTCACCTAGTGCAG”, 10600 fluorescence intensity (a.u.).
The result for “TATTGTATTGGGTTGGGCCTTTGTGGTTGTCTAATGAAGTCGGAGTCACCTAGTGCAG” reads 22300 fluorescence intensity (a.u.).
As for “CTGTAGTGTTGCTTGGTTTCTCTTTTTTGCCTCTTCACGGCGGAGTCACCTAGTGCAG”, the binding signal was 13200 fluorescence intensity (a.u.).
In the case of “GGCCCCACGTTTCATCCTCACGACCGTGTCCAACCCAGGGCGGAGTCACCTAGTGCAG”, the binding signal is 10300 fluorescence intensity (a.u.).
The result for “GATCAACGAACACTCGTGGGCCGTAGGCGGAGGCGCAAGTCGGAGTCACCTAGTGCAG” reads 62600 fluorescence intensity (a.u.); that for “TTTATTAAACCTAGTTAATCCATTGTTAGCAAATATTTAACGGAGTCACCTAGTGCAG”, 23300 fluorescence intensity (a.u.); that for “CCTCATCCGCTGCTCTGCTCCCACCATTGCTGCTCTCTCTCGGAGTCACCTAGTGCAG”, 17700 fluorescence intensity (a.u.).
With “GCCGATAGAGGCATGGGGTTTGTTCAGATTGATGTCATTTCGGAGTCACCTAGTGCAG” the figure was 9370 fluorescence intensity (a.u.); with “CCCAGGTAGGATATGTGTATGTGTTTATATGGGTGAGTCTCGGAGTCACCTAGTGCAG”, 9300 fluorescence intensity (a.u.); with “AATGATTACAACCTACCTCTTCTCAGCGGGGTGTCCATTACGGAGTCACCTAGTGCAG”, 8260 fluorescence intensity (a.u.).
